Assay results published in PubChem BioAssay AID1159580 (chemical genetic matrix, 2015).
The whole screen tested about 5,500 compounds, of which about 2,000 (36%) were called active. Inconclusive results (about 18%) are left out. No stated cut-off is given here; in the data, active means normalized growth mostly below about 0.91 (no sharp cut-off); inconclusive means no clear call, values can overlap the other calls; inactive means mostly above about 0.92. The list shows a part of the results.

Assay: chemical genetic growth profiling, strain panel (AID 1159580);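 further: tested at 20 µM; growth read once vehicle control cultures reached saturation at 30 °C; 1 = growth at the plate median or of vehicle wells; lower values mean less growth of the strain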
Settings: growth OD

Measured: normalized growth

C=C[C@@H](C1=CC(=O)C(OC)=C(OC)C1=O)c1ccccc1
active: S. cerevisiae deletion strains, locus YKL160W, strain elf1, active compounds read low 0.401 | S. cerevisiae deletion strains, locus YKL190W, strain CNB1, active compounds read low 0.0937 | S. cerevisiae deletion strains, locus YKR001C, strain vps1, active compounds read low 0.158 | S. cerevisiae deletion strains, locus YLL001W, strain dnm1, active compounds read low 0.794 | S. cerevisiae deletion strains, locus YLL026W, active compounds read low 0.679 | S. cerevisiae deletion strains, locus YLL041C, strain sdh2, active compounds read low 0.811 | S. cerevisiae deletion strains, locus YLR027C, strain aat2, active compounds read low 0.448 | S. cerevisiae deletion strains, locus YLR039C, strain RIC1, active compounds read low 0.361 | S. cerevisiae deletion strains, locus YLR102C, strain apc9, active compounds read low 0.515 | S. cerevisiae deletion strains, locus YLR113W, strain HOG1, active compounds read low 0.719 | S. cerevisiae deletion strains, locus YLR221C, strain rsa3, active compounds read low 0.363 | S. cerevisiae deletion strains, locus YLR258W, strain gsy2, active compounds read low 0.561 | S. cerevisiae deletion strains, locus YLR262C, strain YPT6 (second series), active compounds read low 0.17 | S. cerevisiae deletion strains, locus YLR262C, strain YPT6, active compounds read low 0.195 | S. cerevisiae deletion strains, locus YLR268W, strain sec22, active compounds read low 0.193 | S. cerevisiae deletion strains, locus YLR320W, strain mms22, active compounds read low 0.219 | S. cerevisiae deletion strains, locus YLR342W, strain FKS1 (second series), active compounds read low 0.331 | S. cerevisiae deletion strains, locus YLR342W, strain FKS1, active compounds read low 0.72 | S. cerevisiae deletion strains, locus YLR370C, strain arc18, active compounds read low 0.811 | S. cerevisiae deletion strains, locus YLR371W, strain rom2, active compounds read low 0.285 | S. cerevisiae deletion strains, locus YLR418C, strain cdc73, active compounds read low 0.141 | S. cerevisiae deletion strains, locus YML016C, strain PPZ1, active compounds read low 0.292 | S. cerevisiae deletion strains, locus YMR058W, strain fet3, active compounds read low 0.612 | S. cerevisiae deletion strains, locus YMR078C, strain ctf18, active compounds read low 0.381 | S. cerevisiae deletion strains, locus YMR125W, strain sto1, active compounds read low 0.284 | S. cerevisiae deletion strains, locus YMR129W, active compounds read low 0.659 | S. cerevisiae deletion strains, locus YMR205C, strain PFK2, active compounds read low 0.689 | S. cerevisiae deletion strains, locus YMR223W, strain ubp8, active compounds read low 0.493 | S. cerevisiae deletion strains, locus YMR231W, strain pep5, active compounds read low 0.529 | S. cerevisiae deletion strains, locus YMR307W, strain GAS1, active compounds read low 0.224 | S. cerevisiae deletion strains, locus YNL067W, strain RPL9B, active compounds read low 0.67 | S. cerevisiae deletion strains, locus YNL071W, strain lat1, active compounds read low 0.0795 | S. cerevisiae deletion strains, locus YNL183C, strain NPR1, active compounds read low 0.799 | S. cerevisiae deletion strains, locus YNL209W, strain ssb2, active compounds read low 0.748 | S. cerevisiae deletion strains, locus YNL233W, strain BNI4, active compounds read low 0.121 | S. cerevisiae deletion strains, locus YNL248C, strain rpa49, active compounds read low 0.403 | S. cerevisiae deletion strains, locus YNL271C, strain bni1, active compounds read low 0.88 | S. cerevisiae deletion strains, locus YNL307C, strain MCK1, active compounds read low 0.0762 | S. cerevisiae deletion strains, locus YNL322C, strain KRE1, active compounds read low 0.835 | S. cerevisiae deletion strains, locus YOL012C, strain htz1 0.17 | S. cerevisiae deletion strains, locus YOR061W, strain CKA2, active compounds read low 0.829 | S. cerevisiae deletion strains, locus YOR069W, strain VPS5, active compounds read low 0.314 | S. cerevisiae deletion strains, locus YOR070C, strain gyp1, active compounds read low 0.487 | S. cerevisiae deletion strains, locus YOR083W, strain WHI5, active compounds read low 0.554 | S. cerevisiae deletion strains, locus YOR106W, strain vam3, active compounds read low 0.297 | S. cerevisiae deletion strains, locus YOR136W, strain idh2, active compounds read low 0.675 | S. cerevisiae deletion strains, locus YOR184W, strain ser1, active compounds read low 0.15 | S. cerevisiae deletion strains, locus YOR265W, strain rbl2, active compounds read low 0.686 | S. cerevisiae deletion strains, locus YOR270C, strain vph1, active compounds read low 0.616 | S. cerevisiae deletion strains, locus YOR316C, strain cot1, active compounds read low 0.833 | S. cerevisiae deletion strains, locus YPL051W, strain arl3, active compounds read low 0.384 | S. cerevisiae deletion strains, locus YPL240C, strain hsp82, active compounds read low 0.625 | S. cerevisiae deletion strains, locus YPL241C, strain CIN2, active compounds read low 0.523 | S. cerevisiae deletion strains, locus YPR119W, strain clb2, active compounds read low 0.615 | S. cerevisiae deletion strains, locus YPR163C, strain tif3, active compounds read low 0.151 | S. cerevisiae deletion strains, locus YPR167C, strain met16, active compounds read low 0.456 | S. cerevisiae deletion strains, strain wtn01, active compounds read low 0.196 | S. cerevisiae strains, strain wild type, active compounds read low 0.114
inactive: S. cerevisiae deletion strains, locus YKL009W, strain mrt4, active compounds read low 0.957 | S. cerevisiae deletion strains, locus YKL068W, active compounds read low 1 | S. cerevisiae deletion strains, locus YKL085W, strain MDH1 (second series), active compounds read low 0.936 | S. cerevisiae deletion strains, locus YKL085W, strain MDH1, active compounds read low 0.936 | S. cerevisiae deletion strains, locus YKR026C, strain gcn3, active compounds read low 0.945 | S. cerevisiae deletion strains, locus YKR091W, strain srl3, active compounds read low 0.95 | S. cerevisiae deletion strains, locus YLR058C, strain SHM2, active compounds read low 0.98 | S. cerevisiae deletion strains, locus YLR357W, strain rsc2, active compounds read low 0.901 | S. cerevisiae deletion strains, locus YLR384C, strain iki3, active compounds read low 0.982 | S. cerevisiae deletion strains, locus YML032C, strain rad52, active compounds read low 0.961 | S. cerevisiae deletion strains, locus YML120C, strain ndi1, active compounds read low 0.924 | S. cerevisiae deletion strains, locus YML124C, strain tub3, active compounds read low 0.981 | S. cerevisiae deletion strains, locus YNL250W, strain rad50, active compounds read low 0.916 | S. cerevisiae deletion strains, locus YNL298W, strain CLA4, active compounds read low 0.925 | S. cerevisiae deletion strains, locus YNL322C, strain KRE1 (second series), active compounds read low 0.911 | S. cerevisiae deletion strains, locus YNR049C, strain mso1, active compounds read low 0.986 | S. cerevisiae deletion strains, locus YNR052C, strain pop2, active compounds read low 0.983 | S. cerevisiae deletion strains, locus YOL147C, strain pex11, active compounds read low 0.959 | S. cerevisiae deletion strains, locus YOR001W, strain rrp6, active compounds read low 0.976 | S. cerevisiae deletion strains, locus YOR080W, strain dia2, active compounds read low 1.01 | S. cerevisiae deletion strains, locus YOR144C, strain elg1, active compounds read low 0.962 | S. cerevisiae deletion strains, locus YOR231W, strain MKK1, active compounds read low 0.93 | S. cerevisiae deletion strains, locus YOR290C, strain snf2, active compounds read low 0.911 | S. cerevisiae deletion strains, locus YPL078C, strain atp4, active compounds read low 0.954 | S. cerevisiae deletion strains, locus YPL106C, strain sse1, active compounds read low 0.984 | S. cerevisiae deletion strains, locus YPL256C, strain CLN2, active compounds read low 0.895 | S. cerevisiae deletion strains, locus YPR141C, strain kar3, active compounds read low 0.983
